# Values joined by “and” are separate entries in the source; they are usually repeats but may differ in a detail not shown here. Equal values may be shown once. Out of some 580,000 compounds screened, about 6,100 (1.1%) were called active. About 15% were inconclusive and are not listed. This excerpt belongs to a sample that is enriched for actives. A number with no mark means an inactive call. The call rests on the fitted dose curve; in most records, active means well fitted inhibition curve with a large enough effect; inconclusive means small, poorly fitted or top-dose-only effect, or another doubt; inactive means no such curve, though single readings can be large or run the other way.
# Biological target: Polyunsaturated fatty acid lipoxygenase ALOX12 (Homo sapiens) (UniProt P18054)
# Sequence (P18054 whole entry, looked up): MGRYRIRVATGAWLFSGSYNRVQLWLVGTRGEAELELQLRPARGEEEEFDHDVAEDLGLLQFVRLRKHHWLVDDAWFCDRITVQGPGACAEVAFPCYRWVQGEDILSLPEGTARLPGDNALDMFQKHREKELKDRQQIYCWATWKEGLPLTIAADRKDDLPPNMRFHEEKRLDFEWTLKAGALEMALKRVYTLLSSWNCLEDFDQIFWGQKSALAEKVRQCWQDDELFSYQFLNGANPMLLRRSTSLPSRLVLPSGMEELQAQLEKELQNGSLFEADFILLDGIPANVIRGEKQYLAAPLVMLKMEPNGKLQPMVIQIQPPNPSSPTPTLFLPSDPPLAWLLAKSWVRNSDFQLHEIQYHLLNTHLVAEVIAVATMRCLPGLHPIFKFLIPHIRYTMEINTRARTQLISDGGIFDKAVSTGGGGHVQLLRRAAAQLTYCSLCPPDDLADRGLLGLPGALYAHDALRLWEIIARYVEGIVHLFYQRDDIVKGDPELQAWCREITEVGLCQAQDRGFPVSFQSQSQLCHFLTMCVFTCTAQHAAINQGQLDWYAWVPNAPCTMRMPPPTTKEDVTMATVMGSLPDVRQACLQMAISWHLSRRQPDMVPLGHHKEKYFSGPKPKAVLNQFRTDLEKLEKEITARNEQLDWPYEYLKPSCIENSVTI
# Assay: Primary qHTS assay for inhibitors of human arachidonate 12S-lipoxygenase (ALOX12): Round 2
# Settings: purified 12hLO, xylenol orange hydroperoxide absorbance; series mostly up to 108 µM; activity change, negative = inhibition: at the top concentration
# Summary of the method: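 Hydroperoxide product was detected by ferrous iron/xylenol orange as the 573 to 405 nm absorbance ratio. Arachidonic acid at 40 uM (final) was turned over for 30 min at room temperature by 150 nM human 12hLO, pH 7.0 Hepes buffer, after 15 min compound preincubation.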
# On the % scale 0 is the no-effect control and ±100 the full control effect; potency means the concentration at half of the fitted maximal effect.
Structure (SMILES),"activity change, negative = inhibition",Potency
COc1cc(/C=N/Nc2ccc(C)cc2)cc(Br)c1O,–,10 µM (active)
Cc1noc(C)c1CS(=O)(=O)c1cc(Cl)ccc1Cl,7.07%,–
CC(C)c1ccc(S(=O)(=O)N2CCN(C(=O)c3ccc(N4CCCC4)c([N+](=O)[O-])c3)CC2)cc1,1.24%,–
CCCOc1ccc(C2C(C(=O)c3ccc(C)o3)=C(O)C(=O)N2CCCn2ccnc2)cc1 (stereo not given),-23.1%,–
O=C(/C=C(O)/C=C/c1ccc(O)cc1)/C=C/c1ccc(O)cc1,–,28.2 µM (active)
CCc1ccc(-c2ccccc2)nc1-c1ccccc1,6.65%,–
Cc1cccc(OCC(O)CNC23CC4CC(CC(C4)C2)C3)c1 (stereo not given),12%,–
CCOC(=O)c1c(NC(C)=O)sc2c(OCC(=O)Nc3ccccc3C)c(C)ccc12,4.61%,–
COc1cccc(-c2cc(C(=O)NCCC(C)C)c3ccccc3n2)c1,14.8%,–
O=C(OCc1cn([C@@H]2C[C@H](c3ccc(Cl)cc3)N(Cc3cccs3)C[C@H]2O)nn1)c1ccccc1,-2.55%,–
Cc1cccnc1C(NC(=O)C1CCN(Cc2ccc(Cl)c(Cl)c2)CC1)c1ccc(Cl)cc1 (stereo not given),-10.3%,–
Cc1nc(NC2CCCCC2)sc1C(=O)Nc1ccccc1,-47.2%,–
Cc1oc(-c2ccc(OC(C)C)cc2)nc1CSc1nc2c(c(=O)[nH]1)CCC2,-5.3%,–
Cc1ccc(NNC(=O)c2cccs2)cc1Cl,–,8.91 µM (active)
CSCC(NS(=O)(=O)c1ccc(C)cc1)C(=O)O (stereo not given),-24.3%,–
Cc1ccc(NS(=O)(=O)c2cccc(C(=O)N(C)C(C)c3nc4ccccc4s3)c2)cc1 (stereo not given),-24.6%,–
O[C@H]1C[C@H](c2ccc(Cl)cc2)N(Cc2cccs2)C[C@@H]1n1cc(C2CC2)nn1,–,44.7 µM (active)
CC(Oc1ccc(-c2ccccc2)cc1)C(N)=O (stereo not given),47.2%,–
CCc1ccc(CN(C)C(=O)Cn2cnc3c2c(=O)n(C)c(=O)n3C)cc1,-21.2%,–
CN(C)C[C@@H]1CN(Cc2ccccn2)C[C@H]1NC(=O)c1cc(F)ccc1Cl,113%,–
N#Cc1nc(-c2ccc(S(=O)(=O)N3CCOCC3)cc2)oc1NCCN1CCOCC1,1.66%,–
COc1ccc(S(=O)(=O)N[C@@H]2C=C[C@@H](CC(=O)N3CCc4ccccc4C3)O[C@@H]2CO)cc1,–,25.1 µM (active)

Structure (SMILES),"activity change, negative = inhibition",Potency
CCOC(=O)c1cccc(NC(=O)N2CC[C@@H](CC(=O)N(C)CC#N)[C@@H](CC)C2)c1,7.29% [at 176 µM],–
CN(Cc1ccon1)C(=O)c1coc(COc2ccc(F)cc2Cl)n1,38.2%,–
Cc1cccc(NC(=S)N2CCC(O)CC2)c1C,6.13%,–
C/C(=N\NC(=S)NCc1ccccc1)C1CCCCC1,–,39.8 µM (active)
CC(C)c1ccc(OCC(=O)Nc2ccc(C(=O)N(C)C)cc2)cc1,4.6%,–
CO[C@@H]1COCC[C@H]1NC(=O)CCCc1nc(-c2ccccc2C)no1,25%,–
CCCN1C2=C(C(=O)CCC2)C(c2ccc(O)c(Br)c2)C2=C1CCCC2=O,0.376%,–
O=[N+]([O-])c1ccccc1CN1C[C@H](O)C[C@H]1c1nc(-c2ccc(F)cc2)no1,–,39.8 µM (active)
CCOC(=O)N1CCN(C(=O)c2ccc3c(=O)n(CCc4ccc(OC)c(OC)c4)c(=O)[nH]c3c2)CC1,-12.7%,–
Cc1ccc(S(=O)(=O)NC(C)c2cccs2)cc1 (stereo not given),3.7%,–
CCC(C(=O)Nc1c(C)cccc1C)n1c(-c2cc(C)cs2)nc2ccccc21 (stereo not given),-4.84%,–
O=C(OC12CC3CC(CC(C3)C1)C2)c1ccc(NCc2cc(O)ccc2O)cc1,–,31.6 µM (active)
Cc1cccc(-c2cc(C(=O)NCC3CCCO3)c3ccccc3n2)c1 (stereo not given),-41.8%,–
CCCc1noc(-c2ccn3c(CNC(=O)c4ccc(N(C)C)cc4)nnc3c2)n1,–,44.7 µM (active)
CCOC(=O)C1(C(F)(F)F)N=C(c2ccc(OC)cc2)OC(N(C)C)=N1 (stereo not given),0.631%,–
COc1ccc(C2CC(=O)c3cnc4c(c3C2)c(=O)[nH]c(=O)n4CCC(C)C)cc1 (stereo not given),-3.93%,–
CCC(C)C(NC(=O)NCc1ccc(C)cc1)C(=O)O (stereo not given),-26.5%,–
CC(C)CCNC(=O)COC(=O)c1cc(-c2ccco2)nc2ccccc12,–,6.31 µM (active)
Cc1c(Cl)cccc1NC(=O)[C@@]1(CC(=O)O)CC(/C=C/c2ccccc2)=NO1,-17.8%,–
COC(=O)C1=C(C)NC(=O)C1(NC(=O)c1ccccc1F)C(F)(F)F (stereo not given),4.24%,–
Cc1ccccc1N/C(SCc1ccc(Cl)cc1)=C(/C#N)C(N)=O,–,20 µM (active)
COc1cc(Cl)c(C)cc1NC(=O)Cn1nc(-c2cccs2)oc1=O,65.1%,–

Structure (SMILES),"activity change, negative = inhibition",Potency
Cc1ccc(CS(=O)Cc2ccc(Cl)cc2)cc1 (stereo not given),-10.9%,–
Cc1ccc(-c2nc3ccccc3o2)cc1NC(=O)C1CC1,-4.05%,–
COc1ccc(C2C(C#N)=C(N)N(c3ncn[nH]3)C3=C2C(=O)CCC3)cc1 (stereo not given),7.37%,–
O=C1OC(C2CC2)c2cc3c(cc21)OCCO3 (stereo not given),0.0886%,–
Cc1ccccc1-c1cc(-c2ccccc2C)[nH]n1,-23.8%,–
CSc1ccccc1N=Cc1ccc(Cl)c(Cl)c1,3.85%,–
CCOc1cc2ccccc2cc1C(=O)N1CCN(CC(=O)Nc2cccc(F)c2)CC1,0.995%,–
CCc1ccc(-c2cc(C(=O)NCc3ccco3)c3ccccc3n2)s1,–,17.8 µM (active) and 35.5 µM (active)
CC(C)CC(CC(C)C)=NNC(=O)COc1ccc(C#N)cc1,-15.3%,–
O=S1(=O)CC/C(=N\Nc2ccc(F)cc2)c2ccsc21,–,31.6 µM (active)
CCCOc1ccc(-c2nc(C#N)c(N3CCN(C(=O)c4ccco4)CC3)o2)cc1,-45.2%,–
Cc1ccc(C(CNC(=O)c2cc3ccccc3oc2=O)N(C)C)o1 (stereo not given),8.45%,–
COC(=O)C1=C(C)N(Cc2ccc(F)cc2)C(=S)NC1c1cccc(Cl)c1 (stereo not given),–,39.8 µM (active)
C=CCn1c(-n2nc(CC)cc2CC)nc2c1c(=O)n(C)c(=O)n2C,-0.9%,–
O=C(Nc1ccc2nc(SCCOc3ccccc3)sc2c1)c1ccco1,-28.3%,–
CO[C@H]1C(=O)N(C(C)C)[C@H]1C1CCN(C(=O)Nc2ccc(C)c(C)c2)CC1,12.5%,–
Cc1ccsc1C(=O)NC1CCN(c2cnn(Cc3ccccc3)c(=O)c2)CC1,20.5%,–
O=C(c1ccccc1F)N1CCC(c2nn(-c3ccc(Cl)cc3)c(=O)[nH]2)CC1,–,31.6 µM (active)
O=C(c1cccc(F)c1)N1CCC(O)(c2cccnc2)CC1,0%,–
Cc1ccc(NC(=O)CCC(=O)c2ccc(Br)cc2)cc1,0%,–
Cc1cccc(NC(=O)c2ccccc2NC(=O)CN2CCN(S(=O)(=O)c3cccs3)CC2)c1,3.21%,–
CCNC(=S)Nc1ccc(C)cc1Br,-16.7%,–

Structure (SMILES),"activity change, negative = inhibition",Potency
O=C(COc1ccc2c(c1)CCC2)N(Cc1nc2ccccc2c(=O)[nH]1)CC1CCCO1 (stereo not given),11.7%,–
Fc1ccccc1N1CCN(c2nc(-c3cccnc3)nc3ccccc23)CC1,–,inactive
C/C(=N\NC(N)=S)c1cc(C(C)(C)C)cc2c1CCC2(C)C,–,31.6 µM (active)
Cc1ccc2cc(C(=O)NCc3cccnc3-n3cccn3)c(C)nc2c1,7.82%,–
O=C(Nc1ccnc(Cl)c1)C1CC2CCC1C2 (stereo not given),-11.1%,–
CCc1cccc(NC(=O)Nc2cn(CC(C)C)c(=O)c3ccccc23)c1,-24.1%,–
Clc1cccc(-n2ncc3c(NCCc4ccccc4)ncnc32)c1,–,44.7 µM (active) and 8.91 µM (active)
O=C(NC(=S)NC1CCCCC1)c1ccc(Cl)cc1,–,2.82 µM (active)
CC(C)C(=O)N1CCN(C(=O)c2cc3ccccc3n2C)CC1,-28.6%,–
Cc1nn(Cc2cccc(F)c2)c(C)c1NS(=O)(=O)c1c(C)nn(C)c1C,-45.1%,–
Cc1onc(-c2ccc(F)cc2F)c1C(=O)Nc1cccc(C(F)(F)F)c1,–,inactive
CC(C)c1ccc(C(=O)N/N=C/CCc2ccccc2)cc1,8.22%,–
COc1ccc(NC(=O)CN(C)C(=O)c2nc(-c3ccccc3)oc2C)cc1,-28.5%,–
CC1CCN(c2nc3ccccc3nc2C(C#N)S(=O)(=O)c2cccc(Cl)c2)CC1 (stereo not given),–,11.2 µM (active)
O=C(NCCNC(=O)C1CC1)c1c[nH]c2ccccc12,1%,–
CN(CC(=O)Nc1ccc(N2CCOCC2)cc1)CC(=O)Nc1ccccc1[N+](=O)[O-],1.25%,–
CN(CC(=O)Nc1cc(Cl)ccc1F)Cc1ccccc1N1CCCCC1,10.9%,–
O=C(Nc1cccc(Br)c1)c1csc2c1CCCC2,-49.6%,–
COc1ccc(C(=O)c2sc(Nc3cccc(F)c3)nc2N)cc1,3.41%,–
COC(=O)c1ccc(OC)cc1OCc1ccccc1C#N,8.13%,–
CC(NC(=O)CSc1ccc(F)c(F)c1)c1nc2ccccc2[nH]1 (stereo not given),23.4%,–
CC(=O)c1c(C)[nH]c(C(=O)c2oc3ccc(Cl)cc3c2C)c1C,-13.1%,–

Structure (SMILES),"activity change, negative = inhibition",Potency
CCOc1ccc(C(C)NC(=O)Cn2c(=O)c3c(ncn3C)n(C)c2=O)cc1 (stereo not given),4.67%,–
Cc1cccnc1NC(=O)c1ccc2nc(C)c(C)nc2c1,14.6%,–
O=C(Cc1cccc(Cl)c1)N1CCC(c2nn(-c3ccc(Cl)cc3)c(=O)[nH]2)CC1,–,20 µM (active)
COc1cccc(-c2cn3c(n2)NCCC3)c1,37.1%,–
Cc1ccc(Cn2c(N3CCC(C(N)=O)CC3)nc3c2c(=O)n(C)c(=O)n3C)cc1,-30%,–
COCCCNC(=O)CCn1ccc2cc(S(=O)(=O)N3CCCCC3)ccc21,-21.4%,–
N#Cc1cc(NCC(=O)N2CCNC2=O)ccc1Cl,14.5%,–
O=C(NC1CCN(CCCc2nc3ccccc3o2)CC1)C1CCCCC1,-5.42%,–
CC(C)c1ccc(NC(=O)c2ccc3c(Cl)c4c(nc3c2)CCCC4)cc1,-5.67%,–
CCCCC(CC(C)O)c1n[nH]c(=S)n1-c1ccccc1 (stereo not given),-11.3%,–
OCCCNC(=S)Nc1ccccc1F,0.703%,–
C=CCNC(=S)N(CC)CC,24.5%,–
CCN1CCC(O)(/C=C/c2ccc(C)cc2)C(C(=O)/C=C/c2ccc(C)cc2)C1 (stereo not given),–,50.1 µM (active)
Cc1ccccc1CN(CC1CCCO1)C(=O)c1cccc(CCC(C)(C)O)c1 (stereo not given),80.5%,–
COc1ccc(-c2nc3ccccc3n2CCC(C)C)cc1OC,0%,–
COC(=O)c1ccc2c(c1)nc1n2[C@@H](CNCc2cccc(OC)n2)COC1,-2.06% [at 176 µM],–
CCOc1ccc(CNC(=O)c2cc(-c3ccc(Cl)s3)nc3ccccc23)cc1,3.09%,–
NNc1nc2c(Cl)cccc2s1,–,17.8 µM (active)
Fc1ccccc1COc1ccc(-c2nnco2)cc1,0.307%,–
N#Cc1cccc(NC(=S)NCCc2ccccc2)c1,-47.2%,–
CNC(=O)C(=O)NC1CC(C)(C)NC(C)(C)C1,12.8%,–
CC1(C)Cc2ccccc2-c2nnc(-c3cccc(O)c3)n21,0%,–
